The text below walks through data of PubChem BioAssay AID651561 (Sanford-Burnham Center for Chemical Genomics, 2012).

A short description of this test: mitochondrial permeability transition pore inhibitors, dose response, biochemical, absorbance, uHTS hits (AID 651561). To be noted: isolated mitochondria swelling.

The list shows a part of the results. A number with no mark means an inactive call. Active and inactive are the calls of the source. No stated cut-off is given here; in the data, active means IC50 below about 20 µM; inactive means the rest.

For orientation: IC50 means the concentration that inhibits the measured activity by half. For `COc1ccc(/C=C(/CC(=O)Nc2ccc(C)cc2)c2nc3ccccc3s2)cc1`, the IC50 was 45.4 µM.

With `NC[C@H](Cc1ccccc1)NCCc1cc(C(F)(F)F)cc(C(F)(F)F)c1`, the IC50 was 12 µM (active).

As for `Cc1ccc(-c2noc(CCC(=O)Nc3ccccc3N3CCN(C)CC3)n2)cc1`, the IC50 was 18.8 µM (active).

As for `CCCCc1nc(NCCN)c(C#N)c2c1CSC(C)(C)C2`, the IC50 is 13.3 µM (active).

With `C[C@@H](CN1CCC[C@H]1CN1C(N)=NC[C@@H]1Cc1ccccc1)N1C[C@@H](Cc2ccccc2)N(CCCC2CCCC2)C1=N`, the IC50 was 3.54 µM (active).

Regarding `CCOC(=O)c1c(NC(=O)CSc2cn(CC)c3ccccc23)sc2c1CCC2`, the IC50 is over 100 µM.

On to `Fc1ccc(N2N=C(c3cccs3)CC2c2ccco2)c(F)c1` (stereo not drawn), for which the IC50 is 51.9 µM.

Turning to `CN1CCC[C@@H]1CCO[C@](C)(c1ccccc1)c1ccc(Cl)cc1`, the IC50 is 8.66 µM (active).

For the compound `O=C(Nc1cccc(C(F)(F)F)c1)c1ccc(N2CCNCC2)c([N+](=O)[O-])c1`, the IC50 was 8.28 µM (active).

For `Cc1cc(C)c(NC(=O)C[N+](C)(C)CC(O)COc2cccc3ccccc23)c(C)c1` (stereo not drawn), the IC50 is 3.67 µM (active).

As for `CN(C)Cc1ccc(F)cc1Sc1cc(Cl)ccc1Cl`, the IC50 is 45 µM.

On to `Cc1nn(Cc2ccccc2)c2c1C(c1ccccc1)C(C#N)=C(N)O2` (stereo not drawn), for which the IC50 is 25.9 µM.

As to `O=C(Nc1cccc(-c2cccc(Cl)c2)c1)C1CCN(C2CCC2)CC1`, the IC50 was 5.2 µM (active).

Take `CC1(C)CC(=O)c2sc(N)nc2C1`: the IC50 was over 100 µM.

In the case of `CCCc1[nH]nc2c1C(c1c(C)nn(-c3ccccc3)c1Cl)C(C#N)=C(N)O2` (stereo not drawn), the IC50 was over 100 µM.

With `CCCCCCCCCCCCN1C(=O)CSC1c1cccnc1` (stereo not drawn), the IC50 is 9.05 µM (active).

As to `CCCCOc1ccc(CSC(=N)N)cc1[N+](=O)[O-]`, the IC50 was 6.05 µM (active).

Regarding `COc1ccc2sc(N(CCCN(C)C)C(=O)c3ccc(S(=O)(=O)N(C)C4CCCCC4)cc3)nc2c1`, the IC50 is 7.47 µM (active).
